Laboratory results reported in PubChem BioAssay (NCATS).
Inconclusive results are not listed. Calls of active or inactive are those of the source. Unless noted, calls come from the whole dose curve; as a rule, active = well fitted curve in either direction with a large enough effect (not every such curve was filed as active); inconclusive = small, poorly fitted or top-dose-only effect, or another doubt; inactive = flat fitted curve, though single readings scatter.

Assays:
[1] = target: Lysosomal acid glucosylceramidase (Homo sapiens) (UniProt P04062); assay: Glucocerebrosidase-p2 (AID 348; in the data active = potency below about 10 µM; note: potency is the fitted concentration of half-maximal effect); conditions: purified GBA, blue fluorogenic substrate, 40 min
In short: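 Compounds titrated from 0.6 nM upwards against 0.2 nM enzyme in pH 5.9 citric acid/KH2PO4, taurocholate, tween-20; blue fluorogenic substrate 80 uM, 40 min room temperature, stopped and read Ex 365/Em 440 for AC50.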

[2] = AP1 Signaling Pathway (AID 357); conditions: ME-180 AP-1-bla reporter, EGF-induced, beta-lactamase ratio, 5 h; at 7.69 µM (top of the series) unless noted;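 note: ME-180 reporter cells stimulated with EGF at its EC50 level; % is set by controls: 0 for no effect and ±100 for the full control effect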
In short: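 First, ME-180 AP-1-bla cells were cultured overnight at 37 °C in low-serum Opti-MEM. Next, titrated compounds with EC50 EGF were incubated 5 hours. Finally, CCF4 was added for 2.5 hours and the 460/530 nm ratio recorded.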

[3] = NFAT Signaling Pathway (AID 444); conditions: Jurkat NFAT-bla M1, carbachol, beta-lactamase ratio, 5 h; at 7.69 µM (top of the series) unless noted;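 note: carbachol stimulus at about its EC50 of 1 µM final; % is set by controls: 0 for no effect and ±100 for the full control effect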
In short: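 Jurkat cells with NFAT-driven β-lactamase reporter and co-expressed M1 receptor, stimulated with carbachol (final 1 uM, ~EC50), compound titration, 5 h at 37 °C. CCF4 loaded 1 h at RT; 460/530 nm ratio gave %activity and AC50.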

[4] = Stat Signaling Pathway (AID 446); conditions: ME-180 SIE beta-lactamase reporter, IL-6 stimulated, 5 h; at 7.69 µM (top of the series) unless noted;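 note: ME-180 cervical cancer cells given 40 pM IL-6 alongside compound; SIE-controlled beta-lactamase reporter measured as 460/530 nm FRET emission ratio; % is set by controls: 0 for no effect and ±100 for the full control effect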
In short: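 IL-6/STAT signaling read in ME-180 cells via an SIE beta-lactamase reporter. Stimulus was 40 pM IL-6 (its AC50) for 5 hrs, so both activation and inhibition register.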

[5] = target: Glucocorticoid receptor (Homo sapiens) (UniProt P04150); assay: GR-EFC Redistribution (AID 451; calls by dose curve; note: potency is the fitted concentration of half-maximal effect); conditions: CHO-K1 GR-EFC translocation, beta-gal luminescence, 2 h
In short: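 CHO-K1 cells expressing nuclear EA and GR-ED fragments of b-gal; compounds titrated up to 46 uM final, 2 h at 37 C. GR nuclear translocation read as complemented b-gal luminescence after 1 h RT detection.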

[6] = target: Mitogen-activated protein kinase 10 (Mus musculus) (UniProt Q61831); assay: JNK3 AlphaScreen Assay (AID 530); conditions: JNK3 lysate, c-Jun phosphorylation; series mostly up to 57.1 µM;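 note: kinase came from lysate of stimulated human HepG2 cells; signal reports phosphorylation of biotinylated GST-cJun 1-79 at Ser73 with 10 µM ATP; % is set by controls: 0 for no effect and ±100 for the full control effect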
In short: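 qHTS format: compounds tested as titrations against IL-1beta/TNF-alpha-activated HepG2 lysate JNK3 with biotin-GST-cJun substrate and 10 uM ATP at room temperature. Loss of anti-phospho-cJun AlphaScreen signal indicates inhibition.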

[7] = target: 3',5'-cyclic-AMP phosphodiesterase 4B (Homo sapiens) (UniProt Q07343); assay: qHTS Assay for Inhibitors of PDE-IV (AID 607; active = well fitted activation curve with a large enough effect in the main read-out, with a control signal flat, not every such curve was filed as active; note: % of control where 0% means no effect); conditions: HEK293 ACTOne CNG channel cells, membrane potential fluorescence; series mostly up to 22.9 µM
In short: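 Live HEK293 cells with a modified cyclic nucleotide-gated (CNG) channel report intracellular cAMP via membrane-potential dye fluorescence (ex 535/em 590 nm). Endogenous PDE-IV was targeted. Compounds were tested at up to 22.9 uM final; RO 20-1724 100 uM served as control.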

[8] = qHTS Assay for Lipid Storage Modulators (AID 1519; calls by dose curve); conditions: Drosophila S3 cells, BODIPY lipid droplet/cell ratio, laser cytometry, cells loaded with oleic acid; for activity change, negative = inhibition: at 57.5 µM (top of the series)
In short: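 Cells seeded at 5,000 per well were treated with compounds over a concentration series and loaded with oleic acid (400 uM, as added). Lipid droplet fluorescence (488 nm excitation, 500-530 nm channel) was read by laser-scanning cytometry and normalized to 20 uM Triacsin C.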

[9] = Primary qHTS for small molecule stabilizers of the endoplasmic reticulum resident proteome: Secreted ER Calcium Modulated Protein (SERCaMP) assay (AID 1508630; active = well fitted curve in the direction sought with a large enough effect; an effect the other way counts as inactive or inconclusive; note: % is set by controls: 0 for no effect and ±100 for the full control effect); conditions: SH-SY5Y GLuc-SERCaMP (Gaussia luciferase released on ER calcium loss) secretion, thapsigargin, luminescence; series mostly up to 38.4 µM
In short: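 GLuc-SERCaMP-expressing SH-SY5Y cells, pretreated 16 h with compound, are challenged with thapsigargin to empty ER calcium stores; after 4 h, coelenterazine is added directly to the medium and luminescence is imaged.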

[10] = target: Cytochrome P450 3A4 (Homo sapiens) (UniProt P08684); assay: qHTS Assay for Activators of Cytochrome P450 3A4 (AID 885; active = well fitted curve in the direction sought with a large enough effect; an effect the other way counts as inactive or inconclusive; note: nearly all actives have a fitted effect of over 65% in size); conditions: recombinant CYP3A4, Luciferin-PPXE luminescence, 60 min; series mostly up to 57.1 µM
In short: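 Quantitative HTS format: compounds preincubated with 20nM human CYP3A4 and Luciferin-PPXE substrate at KM, reaction started by NADPH regeneration, stopped after 60 min, luciferase luminescence read 20 min later.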

[11] = qHTS Assay for Identification of Small Molecule Agonists for Hypoxia Response Element Signaling Pathway (AID 914; active = well fitted activation curve with a large enough effect in the signal ratio, with a control signal flat, not every such curve was filed as active; the % refers to the signal ratio; note: potency is the fitted concentration of half-maximal effect; for activation: % of control where 0% means no effect); conditions: ME-180 (cervical carcinoma) HRE-bla reporter, beta-lactamase ratio, CoCl2, 17 h; activation: stronger effect = higher value
In short: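 Compounds in a titration series were added to ME-180 reporter cells alongside an EC50 level of CoCl2. After 17 hours, beta-lactamase activity was read as the 460nm/530nm emission ratio of CCF4, giving AC50 values.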

[12] = target: Glucocorticoid receptor (Homo sapiens) (UniProt P04150); assay: GR-GFP Redistribution (AID 450;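 active = compounds whose dose series gives a full or clear partial fitted curve of increased nuclear translocation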; note: potency is the fitted concentration of half-maximal effect); conditions: U2OS GR-GFP nuclear translocation, laser cytometry, 2 h
[13] = target: Cytochrome P450 2C9 (Homo sapiens) (UniProt P11712); assay: qHTS Assay for Inhibitors and Substrates of Cytochrome P450 2C9 (AID 883; active = well fitted curve in the direction sought with a large enough effect; an effect the other way counts as inactive or inconclusive; note: % is set by controls: 0 for no effect and ±100 for the full control effect; nearly all actives have a fitted effect of over 60% in size); conditions: recombinant CYP2C9, luciferin-H luminescence, 60 min; series mostly up to 57.1 µM
In short: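 Signal: luciferase luminescence reporting luciferin produced by CYP2C9. Conditions: 10nM enzyme, Luciferin-H 100uM at KM, 25mM KPO4, 37C, 60 min NADPH-driven reaction. Reference: 57uM sulphaphenazole as 100% inhibition.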

[14] = measured here: cell count channel max response
[15] = measured here: lipid channel max response

Chain of 3',5'-cyclic-AMP phosphodiesterase 4B (Homo sapiens) (Q07343 whole entry, looked up): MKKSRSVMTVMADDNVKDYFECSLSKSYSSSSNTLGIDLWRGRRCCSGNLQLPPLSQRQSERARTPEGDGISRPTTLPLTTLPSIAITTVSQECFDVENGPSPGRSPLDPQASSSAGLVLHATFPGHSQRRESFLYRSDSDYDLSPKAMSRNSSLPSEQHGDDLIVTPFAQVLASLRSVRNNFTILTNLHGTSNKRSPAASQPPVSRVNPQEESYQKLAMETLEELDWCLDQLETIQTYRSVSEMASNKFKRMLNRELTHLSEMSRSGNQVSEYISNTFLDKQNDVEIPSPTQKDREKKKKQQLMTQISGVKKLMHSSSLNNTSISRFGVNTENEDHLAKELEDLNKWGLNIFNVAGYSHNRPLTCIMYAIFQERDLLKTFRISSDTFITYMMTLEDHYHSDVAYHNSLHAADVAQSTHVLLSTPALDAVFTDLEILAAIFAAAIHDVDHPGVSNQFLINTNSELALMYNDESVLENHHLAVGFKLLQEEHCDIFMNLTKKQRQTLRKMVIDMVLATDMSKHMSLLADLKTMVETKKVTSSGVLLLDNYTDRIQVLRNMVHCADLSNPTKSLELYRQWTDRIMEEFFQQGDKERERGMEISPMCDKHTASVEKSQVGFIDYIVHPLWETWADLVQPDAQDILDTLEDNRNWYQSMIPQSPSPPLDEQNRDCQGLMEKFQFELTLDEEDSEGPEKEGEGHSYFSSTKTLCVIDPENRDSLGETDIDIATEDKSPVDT
Chain of Lysosomal acid glucosylceramidase (Homo sapiens) (P04062 whole entry, looked up): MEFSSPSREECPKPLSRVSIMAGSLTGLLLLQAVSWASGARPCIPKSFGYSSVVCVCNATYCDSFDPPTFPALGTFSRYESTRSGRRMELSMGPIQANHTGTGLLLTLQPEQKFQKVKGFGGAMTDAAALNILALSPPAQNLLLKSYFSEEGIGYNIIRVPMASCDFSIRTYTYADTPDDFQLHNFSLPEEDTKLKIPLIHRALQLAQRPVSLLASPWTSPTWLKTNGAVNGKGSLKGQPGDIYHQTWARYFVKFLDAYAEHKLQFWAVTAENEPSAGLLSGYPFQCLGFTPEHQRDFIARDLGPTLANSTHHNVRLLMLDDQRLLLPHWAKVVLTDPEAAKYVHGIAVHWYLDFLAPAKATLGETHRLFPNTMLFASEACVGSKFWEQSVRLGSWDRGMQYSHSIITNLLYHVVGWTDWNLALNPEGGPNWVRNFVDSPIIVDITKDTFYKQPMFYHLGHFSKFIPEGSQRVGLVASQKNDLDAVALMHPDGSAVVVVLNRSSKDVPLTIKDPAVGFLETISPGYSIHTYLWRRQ
Chain of Glucocorticoid receptor (Homo sapiens) (P04150 whole entry, looked up, the tested form may be a part): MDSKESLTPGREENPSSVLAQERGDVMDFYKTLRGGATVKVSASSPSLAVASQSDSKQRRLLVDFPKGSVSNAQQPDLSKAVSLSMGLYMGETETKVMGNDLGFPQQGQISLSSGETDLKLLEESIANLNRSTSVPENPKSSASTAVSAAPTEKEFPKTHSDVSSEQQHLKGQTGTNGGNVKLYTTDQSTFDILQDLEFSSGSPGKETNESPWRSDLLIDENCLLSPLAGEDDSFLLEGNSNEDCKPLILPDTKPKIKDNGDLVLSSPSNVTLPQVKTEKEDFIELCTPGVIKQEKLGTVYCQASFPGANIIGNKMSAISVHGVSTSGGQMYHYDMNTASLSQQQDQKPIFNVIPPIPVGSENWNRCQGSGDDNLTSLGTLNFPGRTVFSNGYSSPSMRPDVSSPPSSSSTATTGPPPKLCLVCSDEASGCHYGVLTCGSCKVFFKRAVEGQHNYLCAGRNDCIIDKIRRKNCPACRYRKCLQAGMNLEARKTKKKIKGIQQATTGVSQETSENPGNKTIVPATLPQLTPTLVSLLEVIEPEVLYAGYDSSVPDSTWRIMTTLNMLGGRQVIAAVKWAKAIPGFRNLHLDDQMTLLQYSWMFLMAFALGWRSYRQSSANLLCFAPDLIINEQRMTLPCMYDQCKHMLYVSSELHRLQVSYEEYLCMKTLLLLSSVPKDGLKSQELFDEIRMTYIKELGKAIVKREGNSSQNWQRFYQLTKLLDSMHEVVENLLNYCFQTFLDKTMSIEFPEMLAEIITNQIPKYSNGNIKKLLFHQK
Chain of Cytochrome P450 3A4 (Homo sapiens) (P08684 whole entry, looked up): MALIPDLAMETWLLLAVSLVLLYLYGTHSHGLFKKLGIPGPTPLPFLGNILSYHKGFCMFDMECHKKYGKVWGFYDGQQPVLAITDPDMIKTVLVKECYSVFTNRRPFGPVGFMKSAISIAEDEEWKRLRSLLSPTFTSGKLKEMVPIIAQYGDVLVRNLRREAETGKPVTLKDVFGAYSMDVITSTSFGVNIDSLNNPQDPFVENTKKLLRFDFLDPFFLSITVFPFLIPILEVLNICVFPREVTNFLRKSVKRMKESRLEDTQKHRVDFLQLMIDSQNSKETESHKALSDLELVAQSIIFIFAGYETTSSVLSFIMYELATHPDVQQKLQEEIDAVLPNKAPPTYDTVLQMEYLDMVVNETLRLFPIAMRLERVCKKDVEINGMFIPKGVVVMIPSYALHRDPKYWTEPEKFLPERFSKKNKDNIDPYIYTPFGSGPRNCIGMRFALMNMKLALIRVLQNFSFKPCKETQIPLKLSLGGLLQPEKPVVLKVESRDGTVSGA
Chain of Cytochrome P450 2C9 (Homo sapiens) (P11712 whole entry, looked up): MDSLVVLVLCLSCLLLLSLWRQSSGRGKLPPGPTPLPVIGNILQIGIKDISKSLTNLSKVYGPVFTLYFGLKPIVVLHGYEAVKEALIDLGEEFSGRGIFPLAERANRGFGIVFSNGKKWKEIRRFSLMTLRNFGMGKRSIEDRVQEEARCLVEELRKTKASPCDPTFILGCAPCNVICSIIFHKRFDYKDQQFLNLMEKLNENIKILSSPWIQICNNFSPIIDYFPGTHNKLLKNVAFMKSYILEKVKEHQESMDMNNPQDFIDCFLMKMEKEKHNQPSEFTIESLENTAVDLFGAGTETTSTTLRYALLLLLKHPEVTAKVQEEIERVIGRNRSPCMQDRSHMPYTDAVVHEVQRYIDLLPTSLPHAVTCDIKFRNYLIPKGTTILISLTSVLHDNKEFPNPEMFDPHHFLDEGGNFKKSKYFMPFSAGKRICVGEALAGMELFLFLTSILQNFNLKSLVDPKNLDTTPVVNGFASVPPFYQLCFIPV

SMILES	Potency [1]	activity change, negative = inhibition [2]	activity change, negative = inhibition [3]	activity, negative = inhibition [4]	Potency [5]	Potency [6]	Potency [7]	activity change, negative = inhibition [8]	max response [8, 14] [%]	max response [8, 15] [%]	outcome [9]	Potency [10]	activation [11]	Potency [12]	Potency [13]	Potency [11]
Cc1noc(C)c1C(=O)N1CCC[C@@]2(CCN(c3ccccn3)C2)C1	> 11.4 µM (inactive)	-5.91% (inactive)	-10.2% (inactive)	-3.33% (inactive)	> 46 µM (inactive)	inactive	inactive	-1.14% (inactive)	20	24.9	inactive					
O=C(c1cccc(F)c1)N1CCC[C@@]2(CCN(c3ccccn3)C2)C1	> 11.4 µM (inactive)	-17% (inactive)	-7.81% (inactive)	-6.48% (inactive)	> 46 µM (inactive)	inactive	inactive	6.88% (inactive)	12.7	23.1	inactive					
Cn1cccc1C(=O)N1CCC[C@@]2(CCN(C(=O)Nc3cccc(C#N)c3)C2)C1	> 11.4 µM (inactive)	-6.67% (inactive)	10.5% (inactive)	-3.81% (inactive)	> 46 µM (inactive)	inactive	inactive	5.85% (inactive)	14.3	24.9	inactive	inactive				
CS(=O)(=O)N1CCC2(CC1)CN(Cc1ccc(C#N)cc1)C2	> 11.4 µM (inactive)	-16.8% (inactive)	-16.5% (inactive)		> 46 µM (inactive)	inactive	inactive	4.04% (inactive)	9.72	16.5	inactive					
COCC(=O)N1CCC2(CC1)CCN(C(=O)NC(C)C)CC2	> 11.4 µM (inactive)	-2.26% (inactive)	0.244% (inactive)	6.66% (inactive)	> 46 µM (inactive)	inactive	inactive	0.579% (inactive)	13.2	16.2	inactive		-5.43% (inactive)			
COc1ccc(Oc2ncc3nc(-c4cn(C)c5ccccc45)c(=O)n(CCC#N)c3n2)cc1	> 11.4 µM (inactive)	-1.79% (inactive)	-2.24% (inactive)		> 46 µM (inactive)	inactive	inactive	-4.32% (inactive)	27.8	26.1	inactive			> 9.22 µM (inactive)	inactive	3.16 µM (active)
O=S(=O)(c1ccccc1)N1CCC2(CCN(c3ccc(-c4ccccc4)cc3)CC2)CC1	> 11.4 µM (inactive)	1.76% (inactive)	11.9% (inactive)	-10.3% (inactive)	> 46 µM (inactive)	inactive	inactive	5.32% (inactive)	18.6	22.9	inactive	inactive				
N#Cc1ccc(CN2CCCC3(CCN(C(=O)c4csnn4)CC3)C2)cc1	> 11.4 µM (inactive)	-6.06% (inactive)		1.34% (inactive)	> 46 µM (inactive)	inactive	inactive	-0.464% (inactive)	-10.9	-8.04	inactive					
COC(=O)N1CCC2(CCN(Cc3ccccc3)CC2)CC1	> 11.4 µM (inactive)	-5.32% (inactive)		-1.16% (inactive)	> 46 µM (inactive)	inactive	inactive	2.47% (inactive)	-0.656	4.63	inactive					
Cc1noc(C)c1C(=O)N1CCC2(CC1)CCN(c1ccccn1)CC2	> 11.4 µM (inactive)	0.789% (inactive)		-0.0391% (inactive)	> 46 µM (inactive)	inactive	inactive	5.25% (inactive)	8.43	16.7	inactive					
